In general, AC50 refers to the concentration giving half of the maximal activity seen.

For 5 compounds, AC50 and outcome results are on record in PubChem BioAssay (EPA / NIEHS).

The source holds several records for some structures; these can differ, active in one and inactive in another. Active and inactive are the calls of the source. The calls were made as follows: active = hit-call score of the fitted dose curve at least 0.9, where 1 is the maximum; inactive = score below 0.9.

Assay [1] is described as follows: BSK_4H_Eotaxin3: BioMAP Diversity Plus: 4H Assay for Eotaxin 3 Biomarker Activity (AID 2283000).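 As to outcome: CCL26 protein level quantified by ELISA in parallel with SRB cytotoxicity check.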 To be noted: primary human endothelial cells (HUVEC); actives raise or lower the signal. A digest of the protocol: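 ELISA quantitation of CCL26 (Eotaxin-3) protein from chemically dosed human vascular endothelial cells at 24 h; increases and decreases both scored relative to DMSO-treated baseline.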

Read-out in assay [2]: Intercellular Adhesion Molecule 1 (ICAM1), ICAM1 (gene 3383)
The assay can be described thus: BSK_3C_ICAM1: BioMAP Diversity Plus: 3C Assay for Intercellular Adhesion Molecule 1 (ICAM1) Biomarker Activity (AID 2283003). Conditions: primary human endothelial cells (HUVEC); actives raise or lower the signal. A digest of the protocol: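 Chemicals are dosed onto primary human umbilical vein endothelium (3C system). After 24 h, ICAM-1 is measured by ELISA, and responses are fitted bidirectionally relative to DMSO.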

Read-out in assay [3]: Interleukin-1 alpha (IL1a), IL1A (gene 3552)
The assay is described as follows: BSK_BE3C_IL1a: BioMAP Diversity Plus: BE3C Assay for Interleukin-1 alpha (IL1a) Biomarker Activity (AID 2283016). To be noted: primary human bronchial epithelial cells; actives raise or lower the signal. A digest of the protocol:
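Signal from IL-1a ELISA, taken 24 h after chemical dosing of human bronchial epithelial cells, is compared with DMSO as baseline using bidirectional curve fitting.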

Read-out in assay [4]: Monocyte Chemoattractant Protein-1 (MCP1), CCL2 (gene 6347)
The assay can be described thus: BSK_3C_MCP1: BioMAP Diversity Plus: 3C Assay for Monocyte Chemoattractant Protein-1 (MCP1) Biomarker Activity (AID 2283017). Conditions: primary human endothelial cells (HUVEC); actives raise or lower the signal. A digest of the protocol: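 Using human vascular primary endothelium, researchers measured MCP-1 by ELISA 24 h after treatment, with DMSO serving as negative control for bidirectional fitting.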

Read-out in assay [5]: Interleukin-8 (IL8), CXCL8 (gene 3576)
The assay can be described thus: BSK_3C_IL8: BioMAP Diversity Plus: 3C Assay for Interleukin-8 (IL8) Biomarker Activity (AID 2283020). To be noted: primary human endothelial cells (HUVEC); actives raise or lower the signal. A digest of the protocol:
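Endothelial primary cells of human umbilical vein origin are dosed with chemical; after 24 h the IL-8 biomarker is measured by ELISA, and concentration–response is fitted in both directions versus DMSO.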

A short description of assay [6]: BSK_3C_SRB: Viability Assessment in the BioMAP Diversity Plus: 3C Assay (AID 2283023).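 Also: cells read 24 h after compound dosing; fitted both ways against DMSO so a hit may be signal rise or drop.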 To be noted: primary human endothelial cells (HUVEC). The procedure, abridged:
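Overt cytotoxicity is gauged in parallel confluent HUVEC cultures by SRB total-protein staining at the time of biomarker measurement, 24 h after dosing. Gain or loss of signal is fitted versus DMSO.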

Read-out in assay [7]: Pselectin, SELP (gene 6403)
The assay is described as follows: BSK_4H_Pselectin: BioMAP Diversity Plus: 4H Assay for Pselectin Biomarker Activity (AID 2283026). Conditions: primary human endothelial cells (HUVEC); actives raise or lower the signal. A digest of the protocol:
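Endothelial primary cells (human umbilical vein) are dosed, incubated 24 h, and assayed for surface P-selectin by ELISA; responses in either direction are fitted relative to the DMSO negative control.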

Assay [8] is described as follows: BSK_4H_SRB: Viability Assessment in the BioMAP Diversity Plus: 4H Assay (AID 2283027).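 Also: cells exposed to compound for 24 h before staining.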 Conditions: primary human endothelial cells (HUVEC). The procedure, abridged:
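HUVEC, 24 h post-dose; 10% TCA fix, 0.1% SRB stain, A560 nm. Total protein = overt cytotoxicity, parallel to biomarker read. Bidirectional fit vs DMSO baseline.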

Read-out in assay [9]: Human Leukocyte Antigen - DR isotype (HLADR), HLA-DRA (gene 3122)
The assay is described as follows: BSK_BE3C_HLADR: BioMAP Diversity Plus: BE3C Assay for Human Leukocyte Antigen - DR isotype (HLADR) Biomarker Activity (AID 2283032). To be noted: primary human bronchial epithelial cells; actives raise or lower the signal. A digest of the protocol: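 Chemicals are dosed onto BE3C bronchial epithelial cultures of human origin and left 24 h. HLA-DR is then measured by ELISA, and the endpoint is fitted in both directions using DMSO as the activity baseline.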

Read-out in assay [10]: Monokine induced gamma interferon (MIG), CXCL9 (gene 4283)
The assay can be described thus: BSK_BE3C_MIG: BioMAP Diversity Plus: BE3C Assay for Monokine induced gamma interferon (MIG) Biomarker Activity (AID 2283035).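 Also: MIG protein measured by ELISA in BE3C cultures after 24 h of dosing.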 To be noted: primary human bronchial epithelial cells; actives raise or lower the signal. A digest of the protocol:
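Dose cells (human primary bronchial epithelial), incubate 24 h, quantify MIG by ELISA, then fit concentration–response in both directions relative to DMSO control.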

Read-out in assay [11]: Transforming growth factor beta 1 (TGFb1), TGFB1 (gene 7040)
The assay can be described thus: BSK_BE3C_TGFb1: BioMAP Diversity Plus: BE3C Assay for Transforming growth factor beta 1 (TGFb1) Biomarker Activity (AID 2283036;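 as to outcome: TGF-b1 protein level measured by ELISA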). To be noted: primary human bronchial epithelial cells; actives raise or lower the signal. The procedure, abridged: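 Bronchial epithelial primary cells are treated with test chemical, then TGF-b1 is quantified by ELISA after 24 hours. Values derive from bidirectional fitting against DMSO, with cytotoxicity checked by SRB staining in parallel cultures.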

Read-out in assay [12]: urokinase plasminogen activator (uPA), PLAU (gene 5328)
The assay is described as follows: BSK_BE3C_uPA: BioMAP Diversity Plus: BE3C Assay for urokinase plasminogen activator (uPA) Biomarker Activity (AID 2283038).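 Also: uPA protein level quantified by ELISA in cell cultures; uPA read one day after compound addition.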 To be noted: primary human bronchial epithelial cells; actives raise or lower the signal. The procedure, abridged:
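Using confluent primary human lung bronchial epithelial cultures, we dosed chemicals, waited 24 h, then ran a uPA ELISA, fitting bidirectionally against DMSO.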

Read-out in assay [13]: Macrophage colony-stimulating factor (MCSF), CSF1 (gene 1435)
The assay can be described thus: BSK_CASM3C_MCSF: BioMAP Diversity Plus: CASM3C Assay for Macrophage colony-stimulating factor (MCSF) Biomarker Activity (AID 2283044).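 Also: M-CSF protein amount quantified by ELISA after 24 h exposure.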 Conditions: primary human coronary artery smooth muscle cells; actives raise or lower the signal.

Read-out in assay [14]: Low-density lipoprotein receptor (LDLR), LDLR (gene 3949)
The assay can be described thus: BSK_CASM3C_LDLR: BioMAP Diversity Plus: CASM3C Assay for Low-density lipoprotein receptor (LDLR) Biomarker Activity (AID 2283045).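 Also: LDLR protein level on the cell surface quantified by ELISA.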 To be noted: primary human coronary artery smooth muscle cells; actives raise or lower the signal.

Read-out in assay [15]: serum amyloid A (SAA), SAA1 (gene 6288)
The assay is described as follows: BSK_CASM3C_SAA: BioMAP Diversity Plus: CASM3C Assay for serum amyloid A (SAA) Biomarker Activity (AID 2283049).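 Also: SAA protein level quantified by ELISA.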 To be noted: primary human coronary artery smooth muscle cells; actives raise or lower the signal.

The nature of assay [16]: BSK_CASM3C_SRB: Viability Assessment in the BioMAP Diversity Plus: CASM3C Assay (AID 2283050).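 Also: cells exposed to compound for 24 h.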 Conditions: primary human coronary artery smooth muscle cells.
Read-out in assay [17]: Vascular cell adhesion molecule 1 (VCAM1), VCAM1 (gene 7412)
The assay is described as follows: BSK_CASM3C_VCAM1: BioMAP Diversity Plus: CASM3C Assay for Vascular cell adhesion molecule 1 (VCAM1) Biomarker Activity (AID 2283055).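 Also: VCAM-1 protein level quantified by ELISA on the cells.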 Conditions: primary human coronary artery smooth muscle cells; actives raise or lower the signal.

Read-out in assay [18]: Macrophage colony-stimulating factor (MCSF), CSF1 (gene 1435)
The assay can be described thus: BSK_hDFCGF_MCSF: BioMAP Diversity Plus: hDFCGF Assay for Macrophage colony-stimulating factor (MCSF) Biomarker Activity (AID 2283060). To be noted: primary human foreskin fibroblasts; actives raise or lower the signal. The procedure, abridged: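 fibroblasts (human foreskin, primary), 24 h post-dose; M-CSF by ELISA; bidirectional fit, DMSO = baseline.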

Read-out in assay [19]: Interleukin-1 alpha (IL1a), IL1A (gene 3552)
The assay is described as follows: BSK_KF3CT_IL1a: BioMAP Diversity Plus: KF3CT Assay for Interleukin-1 alpha (IL1a) Biomarker Activity (AID 2283070). Conditions: primary human keratinocytes with fibroblasts; actives raise or lower the signal. The procedure, abridged:
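Primary skin co-culture (keratinocytes, foreskin fibroblasts), 24 h exposure; ELISA for IL-1a; bidirectional curve fit vs DMSO.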

Read-out in assay [20]: TIMP metallopeptidase inhibitor 2 (TIMP2), TIMP2 (gene 7077)
The assay can be described thus: BSK_KF3CT_TIMP2: BioMAP Diversity Plus: KF3CT Assay for TIMP metallopeptidase inhibitor 2 (TIMP2) Biomarker Activity (AID 2283071). Conditions: primary human keratinocytes with fibroblasts; actives raise or lower the signal. A digest of the protocol:
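Chemicals were dosed onto human skin primary co-cultures of keratinocytes and foreskin fibroblasts, and TIMP-2 was measured by ELISA after 24 hours. Activity in either direction was fitted relative to DMSO.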

As to `CC1(C)[C@H](C(=O)O[C@H](C#N)c2cccc(Oc3ccccc3)c2)[C@@H]1C=C(Br)Br`, the AC50 in assay [1] was 300 nM (active); in assay [11] it was 1200 nM (active); in assay [17], 3970 nM (active); in [20] it was 298 nM (active). The result in assay [1], in assay [2], in [3], in assay [4], in assay [5] and in assay [6] was inactive. Further, the outcome in [7], in assay [8], in assay [9], in assay [10], in [11] and in [12] was inactive. Further, the outcome in assay [13], in assay [14], in assay [15], in assay [16], in assay [17] and in assay [18] was inactive. The result in [19] and in [20] was inactive.

For `O=[N+]([O-])c1ccc(Cl)cc1`, the outcome in [1], in assay [2], in assay [3], in [4], in assay [5] and in assay [6] was inactive. The result in assay [7], in assay [8], in assay [9], in assay [10], in [11] and in assay [12] was inactive. Besides, the outcome in assay [13], in assay [14], in assay [15], in [16], in assay [17] and in [18] was inactive. The result in assay [19] and in assay [20] was inactive.

Consider `CCc1cc(C)cc(CC)c1-c1c(OC(=O)C(C)(C)C)n2n(c1=O)CCOCC2`, for which the AC50 is 20000 nM (active) in assay [1]; 20.9 nM (active) in [5]; 3970 nM (active) in [9]; 975 nM (active) in assay [13]; 2790 nM (active) in assay [14]; 82.2 nM (active) in assay [15]. Further, in assay [20], the AC50 is 3970 nM (active). Further, the outcome in [2], in assay [3], in [4], in assay [6], in assay [7] and in assay [8] was inactive. In addition, the result in assay [10], in assay [11], in assay [12], in [16], in assay [17] and in assay [18] was inactive. Moreover, in assay [19], the result was inactive.

Take `Oc1cc(Cl)ccc1Cl`: the outcome in [1], in [2], in [3], in assay [4], in assay [5] and in assay [6] was inactive. Besides, the result in assay [7], in assay [8], in assay [9], in assay [10], in assay [11] and in assay [12] was inactive. Also, the outcome in [13], in assay [14], in [15], in assay [16], in [17] and in assay [18] was inactive. Moreover, the result in assay [19] and in [20] was inactive.

`COc1ccc(CO)cc1`: the outcome in [1], in assay [2], in [3], in assay [4], in assay [5] and in assay [6] was inactive. The outcome in assay [7], in [8], in [9], in assay [10], in [12] and in [13] was inactive. For the same compound, the outcome in assay [14], in [15], in assay [16], in [17], in [18] and in assay [19] was inactive. For the same compound, the result in assay [20] was inactive.
